{
  "source": "paper PMC7862700",
  "about": "“An all-to-all approach to the identification of sequence-specific readers for epigenetic DNA modifications on cytosine”",
  "assay_in_all_cases": "DAPPL (digital affinity profiling via proximity ligation, sequencing); 10 mM Tris-HCl pH 7.5, 50 mM NaCl, 1 mM DTT, 4% glycerol, room temperature, 30 min; GST-TFs on glutathione beads, 16-mer random dsDNA library, 0.1% formaldehyde crosslink after washing; high values mean tight binding",
  "key": {"FEV": {"biological_target": "T1, FEV (Homo sapiens, UniProt Q99581 1-238)", "T1 sequence": "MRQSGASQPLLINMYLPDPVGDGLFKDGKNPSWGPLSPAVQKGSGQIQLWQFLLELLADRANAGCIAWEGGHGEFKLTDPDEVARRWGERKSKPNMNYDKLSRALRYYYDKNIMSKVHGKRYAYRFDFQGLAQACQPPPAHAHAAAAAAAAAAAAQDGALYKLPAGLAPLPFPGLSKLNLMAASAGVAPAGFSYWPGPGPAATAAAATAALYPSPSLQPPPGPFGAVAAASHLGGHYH", "settings": "protein: recombinant; tags: N-terminal GST; dsDNA, one strand shown", "how_it_was_run": "(§1)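 Binding signal is each hexamer's read frequency for a factor divided by its frequency in the tag-only sample. The factors were GST-fused human transcription factors from yeast, captured on glutathione beads, DNA-barcoded and pooled with that sample. Pools were incubated with 200 nmole of a random double-stranded 16-mer DNA library in Tris/NaCl/DTT/glycerol buffer at room temperature for 30 min, then washed, crosslinked with 0.1% formaldehyde, proximity-ligated with BsaI/T4 ligase (1 h, 37 °C), PCR-amplified and sequenced on an Illumina NextSeq500.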"}, "ETV5": {"biological_target": "ETV5 (Homo sapiens, UniProt P41161 1-510)", "sequence (P41161 whole entry)": "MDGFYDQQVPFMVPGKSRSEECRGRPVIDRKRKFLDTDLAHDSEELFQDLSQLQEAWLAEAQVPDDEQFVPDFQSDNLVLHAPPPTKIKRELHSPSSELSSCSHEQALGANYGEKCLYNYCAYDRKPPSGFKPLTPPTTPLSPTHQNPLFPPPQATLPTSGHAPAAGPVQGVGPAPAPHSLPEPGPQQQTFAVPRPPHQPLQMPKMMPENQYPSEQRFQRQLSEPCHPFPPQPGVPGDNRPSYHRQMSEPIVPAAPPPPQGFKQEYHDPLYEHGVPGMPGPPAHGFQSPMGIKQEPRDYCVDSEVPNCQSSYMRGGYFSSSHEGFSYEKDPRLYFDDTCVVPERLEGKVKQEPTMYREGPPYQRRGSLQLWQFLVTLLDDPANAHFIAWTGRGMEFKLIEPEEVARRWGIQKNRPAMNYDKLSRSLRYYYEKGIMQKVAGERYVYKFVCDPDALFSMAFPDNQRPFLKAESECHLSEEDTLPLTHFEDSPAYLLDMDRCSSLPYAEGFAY", "settings": "protein: recombinant; tags: N-terminal GST; dsDNA, one strand shown", "how_it_was_run": "as §1"}, "HSF1": {"biological_target": "HSF1 (Homo sapiens, UniProt Q00613 1-529)", "sequence (Q00613 whole entry)": "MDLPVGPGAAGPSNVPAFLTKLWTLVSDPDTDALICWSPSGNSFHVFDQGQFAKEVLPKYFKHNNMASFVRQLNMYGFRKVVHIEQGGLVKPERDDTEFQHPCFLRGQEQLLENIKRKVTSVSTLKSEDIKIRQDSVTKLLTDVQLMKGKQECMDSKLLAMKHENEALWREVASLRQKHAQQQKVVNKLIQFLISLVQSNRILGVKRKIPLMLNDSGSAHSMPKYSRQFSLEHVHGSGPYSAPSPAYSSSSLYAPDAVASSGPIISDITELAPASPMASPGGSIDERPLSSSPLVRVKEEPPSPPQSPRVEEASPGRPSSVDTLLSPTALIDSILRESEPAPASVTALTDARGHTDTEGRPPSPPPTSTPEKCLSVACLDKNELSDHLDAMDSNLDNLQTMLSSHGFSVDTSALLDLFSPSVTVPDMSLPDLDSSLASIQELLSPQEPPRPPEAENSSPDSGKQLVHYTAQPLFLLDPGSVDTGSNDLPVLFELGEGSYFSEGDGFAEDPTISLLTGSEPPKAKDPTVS", "settings": "protein: recombinant; tags: N-terminal GST; chain copies: 3; dsDNA, one strand shown", "how_it_was_run": "as §1"}, "ELF4": {"biological_target": "ELF4 (Homo sapiens, UniProt Q99607 1-663)", "sequence (Q99607 whole entry)": "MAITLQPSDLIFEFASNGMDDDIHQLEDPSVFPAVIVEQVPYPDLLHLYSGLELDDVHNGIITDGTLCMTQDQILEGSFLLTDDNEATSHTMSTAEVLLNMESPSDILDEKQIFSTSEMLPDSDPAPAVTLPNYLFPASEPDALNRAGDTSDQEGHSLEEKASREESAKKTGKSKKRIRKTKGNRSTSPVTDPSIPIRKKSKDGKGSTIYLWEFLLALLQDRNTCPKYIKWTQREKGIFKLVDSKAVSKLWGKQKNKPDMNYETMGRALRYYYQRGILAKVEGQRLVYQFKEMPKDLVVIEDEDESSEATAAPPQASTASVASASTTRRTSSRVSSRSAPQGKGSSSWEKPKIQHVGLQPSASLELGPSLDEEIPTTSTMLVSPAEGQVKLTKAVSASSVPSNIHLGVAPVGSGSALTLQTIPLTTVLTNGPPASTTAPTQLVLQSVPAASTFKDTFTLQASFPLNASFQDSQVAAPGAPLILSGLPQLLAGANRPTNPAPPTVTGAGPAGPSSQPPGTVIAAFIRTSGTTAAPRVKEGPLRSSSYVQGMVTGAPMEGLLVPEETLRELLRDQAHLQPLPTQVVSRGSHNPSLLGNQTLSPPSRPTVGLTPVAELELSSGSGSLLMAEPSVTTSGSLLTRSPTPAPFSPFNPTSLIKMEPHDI", "settings": "protein: recombinant; tags: N-terminal GST; dsDNA, one strand shown", "how_it_was_run": "as §1"}, "ELK4": {"biological_target": "T2, ELK4 (Homo sapiens, UniProt P28324-2 1-405)", "T2 sequence": "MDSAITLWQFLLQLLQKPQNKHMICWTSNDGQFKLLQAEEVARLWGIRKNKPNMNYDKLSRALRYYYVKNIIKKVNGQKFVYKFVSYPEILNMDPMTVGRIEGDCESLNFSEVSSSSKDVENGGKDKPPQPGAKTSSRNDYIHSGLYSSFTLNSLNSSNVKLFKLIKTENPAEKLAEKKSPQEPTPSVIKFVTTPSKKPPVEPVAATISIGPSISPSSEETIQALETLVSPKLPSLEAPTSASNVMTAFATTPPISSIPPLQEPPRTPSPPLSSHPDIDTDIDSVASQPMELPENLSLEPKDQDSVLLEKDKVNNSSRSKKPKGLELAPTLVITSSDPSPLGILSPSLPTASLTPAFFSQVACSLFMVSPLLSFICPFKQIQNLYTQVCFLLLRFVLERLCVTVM", "settings": "protein: recombinant; tags: N-terminal GST; dsDNA, one strand shown", "how_it_was_run": "as §1"}, "ETV2": {"biological_target": "T3, ETV2 (Homo sapiens, UniProt O00321 1-342)", "T3 sequence": "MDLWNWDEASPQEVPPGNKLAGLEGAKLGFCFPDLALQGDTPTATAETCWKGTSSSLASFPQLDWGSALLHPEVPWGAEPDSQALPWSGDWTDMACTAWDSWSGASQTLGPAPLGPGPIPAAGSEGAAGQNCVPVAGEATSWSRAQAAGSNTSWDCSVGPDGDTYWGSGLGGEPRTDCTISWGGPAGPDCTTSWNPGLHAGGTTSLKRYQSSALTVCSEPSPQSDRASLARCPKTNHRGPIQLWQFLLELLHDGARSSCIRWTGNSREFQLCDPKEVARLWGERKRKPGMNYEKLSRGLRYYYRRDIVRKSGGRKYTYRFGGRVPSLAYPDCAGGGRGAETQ", "settings": "protein: recombinant; tags: N-terminal GST; dsDNA, one strand shown", "how_it_was_run": "as §1"}, "ELF3": {"biological_target": "T4, ELF3 (Homo sapiens, UniProt P78545 1-371)", "T4 sequence": "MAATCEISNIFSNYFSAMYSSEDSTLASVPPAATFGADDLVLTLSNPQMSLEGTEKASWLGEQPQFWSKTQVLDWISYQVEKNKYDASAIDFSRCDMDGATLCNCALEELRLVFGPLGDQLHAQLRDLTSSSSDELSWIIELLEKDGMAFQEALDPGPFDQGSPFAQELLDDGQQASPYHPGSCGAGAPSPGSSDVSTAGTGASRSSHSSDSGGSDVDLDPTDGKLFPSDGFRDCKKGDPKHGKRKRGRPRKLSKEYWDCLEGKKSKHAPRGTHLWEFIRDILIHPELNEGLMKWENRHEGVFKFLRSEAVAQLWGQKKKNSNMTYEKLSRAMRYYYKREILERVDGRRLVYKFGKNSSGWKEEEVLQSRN", "settings": "protein: recombinant; tags: N-terminal GST; dsDNA, one strand shown", "how_it_was_run": "as §1"}, "CRX": {"biological_target": "CRX (Homo sapiens, UniProt O43186 1-299)", "sequence (O43186 whole entry)": "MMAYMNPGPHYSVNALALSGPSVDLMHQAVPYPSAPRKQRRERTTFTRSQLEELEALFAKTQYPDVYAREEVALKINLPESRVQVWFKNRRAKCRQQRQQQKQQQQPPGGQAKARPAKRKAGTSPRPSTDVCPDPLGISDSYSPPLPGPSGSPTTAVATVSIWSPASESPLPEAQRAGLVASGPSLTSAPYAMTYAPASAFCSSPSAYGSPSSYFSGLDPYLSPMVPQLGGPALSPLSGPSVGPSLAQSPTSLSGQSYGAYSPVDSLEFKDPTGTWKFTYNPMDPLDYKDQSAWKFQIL", "settings": "protein: recombinant; tags: N-terminal GST; dsDNA, one strand shown", "how_it_was_run": "as §1"}, "ETV1": {"biological_target": "ETV1 (Homo sapiens, UniProt P50549 1-477)", "sequence (P50549 whole entry)": "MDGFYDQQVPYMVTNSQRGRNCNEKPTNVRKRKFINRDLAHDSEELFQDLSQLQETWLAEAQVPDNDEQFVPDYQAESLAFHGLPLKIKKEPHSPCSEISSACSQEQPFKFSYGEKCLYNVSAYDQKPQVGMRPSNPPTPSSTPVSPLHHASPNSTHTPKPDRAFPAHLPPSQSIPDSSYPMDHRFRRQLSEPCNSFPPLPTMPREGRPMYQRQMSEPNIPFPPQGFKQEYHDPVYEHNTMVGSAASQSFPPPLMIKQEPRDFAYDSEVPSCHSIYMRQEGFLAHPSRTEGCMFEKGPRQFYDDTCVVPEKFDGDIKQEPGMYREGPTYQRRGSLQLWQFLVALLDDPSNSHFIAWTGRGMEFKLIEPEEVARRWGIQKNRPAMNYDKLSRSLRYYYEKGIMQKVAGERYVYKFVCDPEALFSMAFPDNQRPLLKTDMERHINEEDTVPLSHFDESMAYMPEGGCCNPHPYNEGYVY", "settings": "protein: recombinant; tags: N-terminal GST; dsDNA, one strand shown", "how_it_was_run": "as §1"}, "ERF": {"biological_target": "T5, ERF (Homo sapiens, UniProt P50548 1-548)", "T5 sequence": "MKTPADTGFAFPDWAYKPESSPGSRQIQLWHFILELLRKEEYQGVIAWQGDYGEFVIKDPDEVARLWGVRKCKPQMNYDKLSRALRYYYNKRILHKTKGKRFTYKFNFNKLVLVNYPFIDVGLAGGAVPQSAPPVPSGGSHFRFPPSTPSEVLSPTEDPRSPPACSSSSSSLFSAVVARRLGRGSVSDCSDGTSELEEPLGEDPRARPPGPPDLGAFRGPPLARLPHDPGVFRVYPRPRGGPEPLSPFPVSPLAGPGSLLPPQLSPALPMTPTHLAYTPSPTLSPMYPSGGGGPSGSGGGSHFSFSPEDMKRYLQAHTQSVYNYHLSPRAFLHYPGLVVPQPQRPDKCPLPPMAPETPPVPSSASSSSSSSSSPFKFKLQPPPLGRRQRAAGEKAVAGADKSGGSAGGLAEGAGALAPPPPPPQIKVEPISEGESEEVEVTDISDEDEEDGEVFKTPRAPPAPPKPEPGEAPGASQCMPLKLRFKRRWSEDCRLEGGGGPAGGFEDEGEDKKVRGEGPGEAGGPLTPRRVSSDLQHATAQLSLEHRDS", "settings": "protein: recombinant; tags: N-terminal GST; dsDNA, one strand shown", "how_it_was_run": "as §1"}, "ETV3L": {"biological_target": "T6, ETV3L (Homo sapiens, UniProt Q6ZN32 1-361)", "T6 sequence": "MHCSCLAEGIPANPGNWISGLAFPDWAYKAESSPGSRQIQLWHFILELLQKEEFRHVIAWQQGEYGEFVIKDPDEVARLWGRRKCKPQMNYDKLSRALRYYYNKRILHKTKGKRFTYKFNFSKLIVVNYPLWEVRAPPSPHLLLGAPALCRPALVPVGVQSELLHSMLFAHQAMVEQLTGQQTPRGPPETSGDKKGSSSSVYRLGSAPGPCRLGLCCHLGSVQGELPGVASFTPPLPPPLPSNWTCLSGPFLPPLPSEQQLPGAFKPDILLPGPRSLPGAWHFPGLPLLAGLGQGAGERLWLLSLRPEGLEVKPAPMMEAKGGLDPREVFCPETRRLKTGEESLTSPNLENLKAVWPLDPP", "settings": "protein: recombinant; tags: N-terminal GST; dsDNA, one strand shown", "how_it_was_run": "as §1"}, "ETS2": {"biological_target": "T7, ETS2 (Homo sapiens, UniProt P15036 1-469)", "T7 sequence": "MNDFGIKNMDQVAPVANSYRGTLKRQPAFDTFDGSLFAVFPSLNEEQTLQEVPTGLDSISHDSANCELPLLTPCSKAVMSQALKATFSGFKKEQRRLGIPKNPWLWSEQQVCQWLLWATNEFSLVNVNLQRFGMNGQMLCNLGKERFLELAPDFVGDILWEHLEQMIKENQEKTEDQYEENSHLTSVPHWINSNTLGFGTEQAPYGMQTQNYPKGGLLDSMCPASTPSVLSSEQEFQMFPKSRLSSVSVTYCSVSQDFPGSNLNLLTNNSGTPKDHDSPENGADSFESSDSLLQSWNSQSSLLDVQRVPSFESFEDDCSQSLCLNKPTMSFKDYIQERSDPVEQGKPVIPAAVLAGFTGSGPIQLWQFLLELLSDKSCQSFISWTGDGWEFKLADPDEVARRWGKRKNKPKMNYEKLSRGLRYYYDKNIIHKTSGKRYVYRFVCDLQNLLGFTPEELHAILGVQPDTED", "settings": "protein: recombinant; tags: N-terminal GST; dsDNA, one strand shown", "how_it_was_run": "as §1"}, "ELF5": {"biological_target": "T8, ELF5 (Homo sapiens, UniProt Q9UKW6-2 1-255)", "T8 sequence": "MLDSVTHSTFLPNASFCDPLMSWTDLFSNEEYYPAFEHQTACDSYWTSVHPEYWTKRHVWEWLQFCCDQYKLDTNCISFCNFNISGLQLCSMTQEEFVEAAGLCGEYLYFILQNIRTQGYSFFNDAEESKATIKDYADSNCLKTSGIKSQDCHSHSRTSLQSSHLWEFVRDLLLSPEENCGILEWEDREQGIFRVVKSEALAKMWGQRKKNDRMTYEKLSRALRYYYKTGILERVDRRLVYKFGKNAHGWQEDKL", "settings": "protein: recombinant; tags: N-terminal GST; dsDNA, one strand shown", "how_it_was_run": "as §1"}, "ETV3": {"biological_target": "T9, ETV3 (Homo sapiens, UniProt P41162-2 1-143)", "T9 sequence": "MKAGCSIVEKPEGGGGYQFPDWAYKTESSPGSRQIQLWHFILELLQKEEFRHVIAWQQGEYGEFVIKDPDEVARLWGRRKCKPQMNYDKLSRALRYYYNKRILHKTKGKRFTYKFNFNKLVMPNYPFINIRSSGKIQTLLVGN", "settings": "protein: recombinant; tags: N-terminal GST; dsDNA, one strand shown", "how_it_was_run": "as §1"}, "ETV6": {"biological_target": "ETV6 (Homo sapiens, UniProt P41212 1-452)", "sequence (P41212 whole entry)": "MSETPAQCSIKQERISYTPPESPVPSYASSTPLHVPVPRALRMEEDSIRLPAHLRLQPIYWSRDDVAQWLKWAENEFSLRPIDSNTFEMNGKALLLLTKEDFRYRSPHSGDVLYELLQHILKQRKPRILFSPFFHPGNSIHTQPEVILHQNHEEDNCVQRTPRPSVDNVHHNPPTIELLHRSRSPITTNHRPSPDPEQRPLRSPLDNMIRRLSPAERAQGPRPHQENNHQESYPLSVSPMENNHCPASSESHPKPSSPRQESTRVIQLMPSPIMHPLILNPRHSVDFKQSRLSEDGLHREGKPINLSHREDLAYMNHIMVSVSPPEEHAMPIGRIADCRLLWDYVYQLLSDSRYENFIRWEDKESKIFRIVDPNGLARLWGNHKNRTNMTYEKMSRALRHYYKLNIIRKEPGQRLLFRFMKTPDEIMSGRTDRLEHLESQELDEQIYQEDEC", "settings": "protein: recombinant; tags: N-terminal GST; dsDNA, one strand shown", "how_it_was_run": "as §1"}},
  "data": [
    {"sequence": "CTATAG", "values": [
      {"measurement": "binding signal", "setting": "FEV", "result": "1.04 fold enrichment (6-mer frequency, TF over GST control)"},
      {"measurement": "binding signal", "setting": "ETV5", "result": "1.1 fold enrichment (6-mer frequency, TF over GST control)"},
      {"measurement": "binding signal", "setting": "HSF1", "result": "1.03 fold enrichment (6-mer frequency, TF over GST control)"},
      {"measurement": "binding signal", "setting": "ELF4", "result": "1.02 fold enrichment (6-mer frequency, TF over GST control)"},
      {"measurement": "binding signal", "setting": "ELK4", "result": "1.14 fold enrichment (6-mer frequency, TF over GST control)"},
      {"measurement": "binding signal", "setting": "ETV2", "result": "1.27 fold enrichment (6-mer frequency, TF over GST control)"},
      {"measurement": "binding signal", "setting": "ELF3", "result": "1.04 fold enrichment (6-mer frequency, TF over GST control)"},
      {"measurement": "binding signal", "setting": "CRX", "result": "1.05 fold enrichment (6-mer frequency, TF over GST control)"},
      {"measurement": "binding signal", "setting": "ETV1", "result": "1.01 fold enrichment (6-mer frequency, TF over GST control)"},
      {"measurement": "binding signal", "setting": "ERF", "result": "1.03 fold enrichment (6-mer frequency, TF over GST control)"},
      {"measurement": "binding signal", "setting": "ETV3L", "result": "1.05 fold enrichment (6-mer frequency, TF over GST control)"},
      {"measurement": "binding signal", "setting": "ETS2", "result": "1 fold enrichment (6-mer frequency, TF over GST control)"},
      {"measurement": "binding signal", "setting": "ELF5", "result": "1.05 fold enrichment (6-mer frequency, TF over GST control)"},
      {"measurement": "binding signal", "setting": "ETV3", "result": "1.09 fold enrichment (6-mer frequency, TF over GST control)"},
      {"measurement": "binding signal", "setting": "ETV6", "result": "1.04 fold enrichment (6-mer frequency, TF over GST control)"}
    ]}
  ]
}
